From PubChem BioAssay
IL-1B inflam inh: inhibitors of inflammasome signaling (IL-1 beta secretion); 4.7% of 360,000 active; activity change, % at 57.5 µM; THP-1 LPS/ATP IL-1B secretion, AlphaLISA, 16 h; hits give low values; AID 743279; in the data active means activity change below about -50%; inconclusive means mostly about -30% to -49%
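Secreted IL-1B measured by AlphaLISA bead assay after 16 h compound exposure of THP-1 cells; compounds (final up to 57.5 uM) added 1 h before LPS (250 ng/mL) and ATP (1.25 mM) stimulation; lower signal means less secretion.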
RORgamma inh: ROR gamma (mouse) transcription inhibition. P51450. Drosophila S2 Gal4-RORgamma UAS-luciferase reporter, 20 h. Potency, µM (series often up to 53.6 µM), most hits filed as inhibitors. 5.4% of 310,000 active; further: nearly all actives have a fitted effect of over 60% in size
Target sequence (P51450 whole entry, looked up, the tested form may be a part): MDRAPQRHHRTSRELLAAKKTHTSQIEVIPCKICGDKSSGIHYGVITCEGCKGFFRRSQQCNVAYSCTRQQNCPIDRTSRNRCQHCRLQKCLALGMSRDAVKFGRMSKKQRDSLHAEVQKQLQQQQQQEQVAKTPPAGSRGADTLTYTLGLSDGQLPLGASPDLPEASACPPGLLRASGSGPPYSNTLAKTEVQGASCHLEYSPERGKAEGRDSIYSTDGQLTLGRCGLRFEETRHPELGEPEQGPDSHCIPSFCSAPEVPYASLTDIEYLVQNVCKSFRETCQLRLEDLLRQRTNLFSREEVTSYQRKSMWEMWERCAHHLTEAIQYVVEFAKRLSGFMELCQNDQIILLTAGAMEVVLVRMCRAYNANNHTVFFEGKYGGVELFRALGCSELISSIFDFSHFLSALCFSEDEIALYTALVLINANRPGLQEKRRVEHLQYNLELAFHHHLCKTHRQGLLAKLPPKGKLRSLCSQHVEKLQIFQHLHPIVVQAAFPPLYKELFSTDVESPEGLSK
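Luminescence from a UAS-regulated Photinus luciferase reporter in stably transfected Drosophila Schneider cells is measured; decreased signal marks ROR gamma inhibition. Fusion expression is induced by 700 uM copper sulfate for 20 hr.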
LDHA inh: inhibitors of human lactate dehydrogenase A | P00338 | purified LDHA, NADH/diaphorase-resazurin fluorescence; hits give low values | activity change, % (values are at about 110 or 230 µM) | 0.15% of 480,000 active | AID 1347041; in the data active means activity change below about -30%; inconclusive means mostly about -25% to -30%
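Remaining NADH was detected by diaphorase (0.133 mg/mL) converting 37 µM resazurin to fluorescent resorufin, read at 0 and 20 minutes. The preceding 5-minute room-temperature reaction used 2 nM LDHA, 0.2 mM sodium pyruvate and 0.06 mM NADH at pH 7.4.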
DT40 TDP1 CPT: growth inhibition of DT40 Tdp1-/-;hTDP1 cells with camptothecin (screen for TDP1 inhibitors); chicken DT40 Tdp1-/-;hTDP1 cells + 20 nM CPT, ATP luminescence, 48 h; AID 686979; 12% of 420,000 active; Potency, µM (top dose mostly 46.2 µM), usual class: inhibitors; further: nearly all actives have a fitted effect of over 55% in size
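Chicken DT40 Tdp1-/- cells stably complemented with human TDP1 were seeded at 400 cells/well in medium containing 20 nM camptothecin, exposed to pin-transferred compounds, and grown at 37 °C for at least 48 hr. Viability was read as ATP luminescence.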
VP16 counter: counter-screen for ROR gamma inhibitors: Gal4-VP16 reporter | Drosophila S2 Gal4-VP16 UAS-luciferase, luminescence, 20 h | Potency, µM (top dose mostly 53.6 µM), hits mostly inhibitors | 3.5% of 310,000 active | AID 2546;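 further: Gal4-VP16 expression switched on by copper sulfate through the metallothionein promoter; nearly all actives have a fitted effect of over 50% in size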
TDP1 cell noCPT: qHTS for Inhibitors of human tyrosyl-DNA phosphodiesterase 1 (TDP1): qHTS in cells in absence of CPT. DT40 Tdp1-/- hTDP1 cells, no CPT, ATP luminescence, 48 h. Potency, µM (series often up to 46.2 µM), usual class: inhibitors. 15% of 420,000 active. AID 686978, 2013; further: nearly all actives have a fitted effect of over 55% in size
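Stably hTDP1-transfected Tdp1-null chicken DT40 cells were treated with library compounds minus camptothecin and grown for at least 48 hr at 37 °C, after which cellular ATP was quantified by luminescence.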
Hits are given with their value; . = inactive; ? = inconclusive; / = not tested or not shown; [ ] = another dose, or the depositor's remark. In the library only some 18% were active in any assay of this set; here they are far more common. Unless noted, the call rests on the fitted dose curve; in most records, active means well fitted curve in the direction sought with a large enough effect; inconclusive means small, poorly fitted or top-dose-only effect, or another doubt; inactive means no such curve, though single readings can be large; an effect the other way counts as inactive or inconclusive.

SMILES	IL-1B inflam inh	RORgamma inh	LDHA inh	DT40 TDP1 CPT	VP16 counter	TDP1 cell noCPT
Cc1cccc(NC(=S)N2CCN(Cc3ccccc3)CC2)c1C	.	8.91µM	.	.	?	?
CCOC(=O)Cc1csc(NC(=O)c2c(C)noc2C)n1	.	/	.	.	/	.
CCN(CC)c1ccc(NC(=S)NC(=O)c2ccco2)cc1	.	4µM	.	18µM	16µM	18µM
Cn1c(CC(=O)NC(C)(C)CO)c(Sc2ccccc2)c2ccccc21	.	.	.	14.6µM	.	16.4µM
CCC(NC(=O)/C=C/c1ccccc1)c1cccs1 (stereo unspecified)	/	/	.	/	/	/
COc1ccc(CNc2ncnc3ccc(-c4ccccc4CN(C)C)cc23)c(OC)c1	/	.	/	21µM	.	10µM
Cc1ccccc1NC(=O)c1csc2c1CCCC2	.	.	.	5.8µM	.[0.365 µM]	21µM
CC(Sc1ccc2ccccc2n1)C(=O)Nc1sccc1C(N)=O (stereo unspecified)	/	/	.	/	/	/
S=C(NCCCN1CCN(CCCNC(=S)NC2CCCCC2)CC1)NC1CCCCC1	.	/	.	15µM	/	15µM
C#CCN(C[C@H]1[C@H](OC(=O)NCc2ccccc2)[C@H](OC(=O)NCc2ccccc2)C[C@H]2C(=O)N(c3ccccc3)C(=O)[C@@H]12)S(=O)(=O)c1ccc(C)cc1	.	/	.	.	/	.
CCCc1ccc(C(=O)COC(=O)c2ccc3ccccc3c2)cc1	/	/	.	/	/	/
Clc1ccc(OCc2cn3ccccc3n2)c2ncccc12	-61	11µM	.	15µM	?	16µM
COc1ccc(NC(=S)NCCc2ccccc2)c(OC)c1	.	11.2µM	.	?	17.8µM	?
CCC(=O)N(CC(=O)Nc1sc(C)c(C)c1C(N)=O)C1CCCC1	.	.	.	23µM	.[10 µM]	13µM
CCn1nc(C(=O)NCc2ccccc2F)c2ccccc2c1=O	/	/	.	/	/	/
Cc1cccc(C)c1NC(=S)N(Cc1ccccc1)Cc1cccs1	?	7.08µM	.	?	.[10 µM]	?
COc1ccc(C2C=C(c3ccc(F)cc3)Nc3nnnn32)cc1OCc1ccccc1 (stereo unspecified)	/	/	.	/	/	/
COc1ccc(OC)c(N/C(=N/c2nc(C)cc(C)n2)NC(C)=O)c1	.	.	.	?	.	7.3µM
CCN(CC)c1ccc(NS(=O)(=O)c2ccc3c(c2)CCCC3)cc1C(=O)O	/	/	.	/	/	/
O=C(CC1C=CCC1)Nc1cccc(OC2CCCC2)c1 (stereo unspecified)	/	/	.	/	/	/
CCN(CC)S(=O)(=O)c1cccc(-c2nnc(SCc3nc4ccccc4s3)o2)c1	.	.	.	?	.	20.6µM
Cc1ccc(N2CN(CCC3=CCCCC3)CNC2=S)cc1	.	0.562µM	.	?	6.31µM	?
COc1ccc(N2CSC(=S)N(c3ccc(OC)cc3)C2)cc1	.	/	.	16µM	/	15µM
CCc1ccc2nc(-c3ccccn3)cc(C(=O)O)c2c1	/	/	.	/	/	/
CCn1cc2nc(SCc3cccc(C)c3)n(CCc3ccccc3)c(=O)c2n1	/	/	.	23.1µM	/	?
SMILES	IL-1B inflam inh	RORgamma inh	LDHA inh	DT40 TDP1 CPT	VP16 counter	TDP1 cell noCPT
Cc1oc(-c2nc(C#N)c(N3CCCCCC3)o2)cc1S(=O)(=O)N1CCOCC1	/	/	.	/	/	/
Cc1cccc(C)c1C(OCCN(C)C)C1CCCCC1 (stereo unspecified)	.	.	.	18.4µM	.	?
Cc1ccc(N2CCN(C(=O)C3CCC(=O)N(Cc4ccc(Cl)cc4)C3)CC2)c(C)c1 (stereo unspecified)	.	?	.	18µM	.	18µM
CCOC(=O)c1nc(N(C)c2cccc(C)c2)c2ccccc2n1	/	/	.	/	/	/
COc1cccc(CNC(=O)CCCn2nc(C)c3c(C)n(-c4ccc(C)cc4)nc3c2=O)c1OC	.	.	.	10.3µM	.	?
CC(O)(C#CCN1CCCCC1)C1CC2C=CC1C2 (stereo unspecified)	/	/	.	/	/	/
CC(C)(C)n1ncc2c(=O)n(Cc3ccc(Cl)c(Cl)c3)cnc21	.	.	.	.	.	.
COC(=O)C1=C(C)OC(N)=C(C#N)C1c1cccnc1 (stereo unspecified)	.	.	.	20.6µM	.	?
COc1cc(NC(=O)c2ccc(OCc3c(C)noc3C)c(OC)c2)cc(OC)c1	.	/	.	?	/	13µM
COc1ccccc1CC(=O)Nc1ccc(-c2nnc(-c3ccco3)o2)cc1	?	.	.	?	.	16µM
O=C(N/N=C/c1cc([N+](=O)[O-])ccc1O)C(O)(c1ccccc1)c1ccccc1	.	0.891µM	.	?	0.891µM	16.4µM
COc1ccc(NC(=O)COc2ncnc3ccccc23)cc1Cl	/	/	.	/	/	/
CCOc1ccc(-c2nnc(-c3cccs3)o2)cc1	?	11.2µM	.	.	?	.
CCOc1ccccc1NC(=O)c1c(NC(=O)c2ccncc2)sc2c1CCC(C(C)(C)C)C2 (stereo unspecified)	/	/	.	.	/	.
O=C(CCN1C(=O)/C(=C/c2cccs2)SC1=S)Nc1ccccn1	.	?	.	?	.[10 µM]	?
O=C(Nc1ccccc1)c1cc(C2CCCCN2S(=O)(=O)c2cccs2)on1 (stereo unspecified)	.	/	.	.	/	?
CCOC(=O)C(NC(=O)C1CC1c1cccc(C)c1)C(=O)OCC (stereo unspecified)	/	/	.	/	/	/
CCCCNc1nc(N(C)c2ccccc2)nc(-n2ccnc2)n1	.	10µM	.	?	?	?
COc1ccc(CC(=S)NCCc2ccccc2)cc1	.	.	.	.	.	?
COc1ccc(-c2cc(-c3nc(-c4ccccc4)no3)[nH]n2)c(OC)c1	/	/	.	/	/	/
CC(CN1CCCCC1)OC(=O)c1ccc2c(c1)OCO2 (stereo unspecified)	.	.	.	.	.	.
O=C(c1cc2c(=O)[nH]c3ccccc3c2s1)N1CCN(c2ccc(F)cc2)CC1	/	/	.	?	/	?
OCCn1cnc2c(SCc3ccccc3)ncnc21	.	/	.	.	/	.
CCN(C[C@H]1N[C@@](Cc2ccccc2)(C(=O)OC)[C@H]2C(=O)N(Cc3ccccc3)C(=O)[C@@H]12)C(=O)C1CCCCC1	.	/	.	?	/	13µM
CC(=O)c1cccc(NC(=O)Cc2coc3cc4c(cc23)CCC4)c1	.	?	.	?	.	6.51µM
SMILES	IL-1B inflam inh	RORgamma inh	LDHA inh	DT40 TDP1 CPT	VP16 counter	TDP1 cell noCPT
CCN1CCN(c2cc(C)c3cc(NC(=O)/C=C/c4ccc(OCCC(C)C)cc4)ccc3n2)CC1	/	/	.	4.6µM	/	4.1µM
COc1cccc(-c2nnc(SC(C(=O)c3c[nH]c4ccccc34)c3ccccc3)n2C)c1 (stereo unspecified)	.	.	.	23.1µM	?	?
O=C(CSc1ncnc2[nH]ncc12)Nc1cccc(Oc2ccccc2)c1	-89.9	.	.	?	.	?
O=c1[nH]c(CSc2nnc(-c3ccccc3)n2-c2ccccc2)nc2ccccc12	.	.	.	.	.	.
COc1ccc(CCNC(=O)C2CC3Cn4c(nc5ccccc54)C3N2Cc2ccccc2)cc1 (stereo unspecified)	.	/	.	?	/	18µM
COc1ccccc1-c1nnc2n1N=C(c1ccc(O)c(O)c1)CS2	.	.	.	6.51µM	.	6.51µM
COc1ccc(-c2cnnn2-c2ccc(NC(=O)c3c(F)cccc3F)cc2)cc1	/	/	.	12µM	/	26µM
